Assay outcomes (PubChem BioAssay)
PTHR1 agonist: PTHR1 (human) receptor agonism; Potency, µM (doses to about 115 µM), for inactives: at the highest dose activation, most hits filed as activators; 410,000 tested, 0.075% active; HEK293 GP2 PTHR1 cells, GloSensor cAMP luminescence, 1 h; Q03431; also: potency is read from the fitted curve at half-maximal effect; nearly all actives have a fitted effect of over 55% in size
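HEK-293-derived GP2 cells expressing PTHR1 and a GloSensor cAMP reporter, 3,000/well, plated overnight, given luciferin plus IBMX (each 0.5 mM as added) for 1 h at 37 °C, then compound for 1 h at 37 °C. Luminescence was read after 15 min at room temperature.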
Integrin act MD: activators of alpha7 integrin expression for muscular dystrophy; alpha7betagal myoblasts, beta-gal FDG fluorescence, 48 h; Potency, µM (doses to about 38.3 µM), for inactives: at the top dose activation, usual class: activators; 350,000 tested, 0.064% active; AID 624291;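 also: potency is read from the fitted curve at half-maximal effect; 100% = response of the positive control SU9516; nearly all actives have a fitted effect of over 60% in size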
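Alpha7betagal+/- myoblasts (passage 13) were plated 16-24 hr, then exposed to compounds (1:260 dilution of DMSO stock) for 48 hours at 37C. After MPER lysis, β-galactosidase reporter activity was read as FDG fluorescence (ex 480/em 540) after 30 minutes.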
DRD3 antagonist: antagonists of human D3 dopamine receptor | D3R cells, DiscoveRx beta-arrestin luminescence, antagonist mode; stronger effect = lower value | max response, negative = inhibition, % | 360,000 tested, 2.5% active | AID 652054; in the data active = max response below about -50%; inconclusive = no clear call, values can overlap the other calls; also: % is scaled to controls: 0 for no effect and ±100 for the full control effect
Target sequence (P35462 whole entry, looked up): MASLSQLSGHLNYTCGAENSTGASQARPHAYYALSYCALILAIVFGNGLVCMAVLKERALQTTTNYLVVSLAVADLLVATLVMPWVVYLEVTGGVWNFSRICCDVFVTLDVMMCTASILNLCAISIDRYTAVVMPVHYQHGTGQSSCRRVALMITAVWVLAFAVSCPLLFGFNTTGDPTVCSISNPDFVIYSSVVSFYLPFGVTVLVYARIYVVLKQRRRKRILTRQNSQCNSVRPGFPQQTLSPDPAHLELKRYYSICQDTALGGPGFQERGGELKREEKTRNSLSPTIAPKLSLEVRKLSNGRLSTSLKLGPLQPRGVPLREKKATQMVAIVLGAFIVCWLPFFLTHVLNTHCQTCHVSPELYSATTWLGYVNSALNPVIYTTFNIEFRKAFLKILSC
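Cells plated overnight at 1500 cells/well, then exposed to library compounds with dopamine controls for 90 minutes at 37 degrees C. DiscoveRx reagent added for 30–60 minutes at room temperature; luminescence read, quantitative HTS format.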
MBNL1-CUG inh: blocks human MBNL1 binding to CUG repeat RNA; Q9NR56; Potency, µM (top dose mostly 57.5 µM), without a hit: at the top dose activity change, negative = inhibition, actives largely listed as inhibitors; TR-FRET MBNL1-His/biotin-(CUG)12 binding, 665/545 ratio; 280,000 tested, 0.036% active; active = well fitted inhibition curve with a large enough effect in the signal ratio, with a control signal flat, not every such curve was filed as active; inconclusive = small, poorly fitted or top-dose-only effect, or effect the other way, or a change in a side signal; inactive = no such curve, though single readings can be large or run the other way; the % refers to the signal ratio; also: potency is read from the fitted curve at half-maximal effect; % is scaled to controls: 0 for no effect and ±100 for the full control effect
Target sequence (Q9NR56 whole entry, looked up): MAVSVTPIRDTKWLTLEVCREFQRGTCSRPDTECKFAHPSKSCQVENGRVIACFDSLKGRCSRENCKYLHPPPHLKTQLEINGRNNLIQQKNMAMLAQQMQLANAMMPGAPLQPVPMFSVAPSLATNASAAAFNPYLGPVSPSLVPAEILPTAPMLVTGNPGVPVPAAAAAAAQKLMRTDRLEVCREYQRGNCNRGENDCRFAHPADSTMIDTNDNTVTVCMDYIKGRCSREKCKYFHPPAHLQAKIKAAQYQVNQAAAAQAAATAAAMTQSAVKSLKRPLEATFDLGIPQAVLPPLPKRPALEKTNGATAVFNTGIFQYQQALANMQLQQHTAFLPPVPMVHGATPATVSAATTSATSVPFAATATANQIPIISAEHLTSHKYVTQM
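TR-FRET between His-tagged MBNL1 and biotin-(CUG)12 RNA, detected with Tb anti-His antibody (0.055 ng/ul) and streptavidin-XL665 (5 nM), 60 min at room temperature. Compounds titrated 92 nM to 58 uM; 665/545 nm ratio normalized to buffer and complex controls.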
DRD3 agonist: activates the human D3 dopamine receptor | P35462 | D3R DiscoveRx beta-arrestin cells, luminescence, 90 min | max activation, % | 410,000 tested, 0.58% active; in the data active = max activation above about 30%; also: 0% is about no effect
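Cells at 1500/well, incubated overnight, then treated with pinned compounds (dopamine as control) for 90 min at 37 degrees C. DiscoveRx reagent added for 30 - 60 minutes at room temperature; luminescence read.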
CBFb RUNX1 block: blocks binding between human CBF-beta and RUNX1 | AlphaScreen CBFb-His/RUNX1-biotin binding, biochemical | Q01196+Q13951 | AID 1477 | 230,000 tested, under 10 active | Potency, µM (series often up to 59.8 µM), without a hit: at the top dose activity, negative = inhibition, most hits filed as inhibitors; also: % of control where 0% means no effect
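Room-temperature protein-protein interaction test with 30 nM each of His-tagged CBF-beta and biotinylated RUNX1, 15 min with compound, then 90 min with nickel plus streptavidin beads. Signal read in AlphaScreen mode.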
An asterisk follows results filed as active; i = inactive; ? = inconclusive; . = no result given; ! = not confirmed by another sample; [ ] = dose if it differs, or a comment. This is a sample that favours compounds with a hit; in the whole collection about 2.8% have one here. Unless noted, calls follow the shape of the dose curve; as a rule, active = well fitted curve in the direction sought with a large enough effect; inconclusive = small, poorly fitted or top-dose-only effect, or another doubt; inactive = no such curve, though single readings can be large; an effect the other way counts as inactive or inconclusive.

SMILES	PTHR1 agonist	Integrin act MD	DRD3 antagonist	MBNL1-CUG inh	DRD3 agonist	CBFb RUNX1 block
COc1cc(/C=C2\SC(=O)N(c3cccc(Cl)c3)C2=O)cc([N+](=O)[O-])c1O	-27.4%	8.4%	-61.8*	11.3%	-28.9	0.2%
Cn1cnc([N+](=O)[O-])c1S(=O)(=O)c1cccc(Cl)c1	-44.8%	-48.6%	-92.1*	22.9%	-12.5	-3.0%
COc1ccc(OC)c(-c2cc(C(=O)Nc3c(C)nn(Cc4ccc(C)cc4)c3C)no2)c1	-9.8%	.	.	.	34.6*	.
Cc1ccc(Sc2ccc(S(=O)(=O)Nc3ccc(CC(=O)O)cc3)cc2)cc1C	-8.5%	25.9%	12.5	.	2.3	.
CC(=O)NC(=Cc1ccccc1)C(=O)N1CCCC1C(=O)O (stereo not drawn)	i	-6.7%	23.2	.	4.9	.
Cn1nnc2c(N3CCN(c4ccccc4F)CC3)ncnc21	i	.	.	.	-3.1	.
Oc1cc2c(cc1CN1CCc3ccccc3C1)OCO2	i	1.6%	?	6.9%	-26.2	.
Cc1ccc([N+](=O)[O-])cc1NC(=O)CN(C(=O)c1ccccc1Cl)C1CCCCC1	i	16.5%	9.9	?	-9.6	-0.2%
Cc1c(C(=O)N2CCCC2)c(S(=O)(=O)Nc2cccc(Br)c2)c(C)n1C	i	?	1.0	0.0%	3.8	.
Fc1ccc(CN2CCCCCC2)c(F)c1	i	8.0%	-6.1	-1.0%	-5.8	6.2%
CCOc1ccc(-c2cccc(NC(=O)c3cccs3)c2)nn1	i	-33.7%	3.9	.	4.0	.
Cn1c(-c2c(N)n(CCc3ccccc3)c3nc4ccccc4nc23)nc2ccccc21	-9.7%[57.5 µM]	-46.2%	23.5	37.6%	46.3*	?
Cc1noc(C)c1CSc1nc2ccccc2nc1NS(=O)(=O)c1ccc(Cl)cc1	-43.4%[57.5 µM]	23.3%	-51.2*	20.4%	0.2	-0.3%
CC(C)(CNCc1ccccc1)NS(=O)(=O)c1ccccc1	-8.3%	-34.2%	-2.0	.	-22.6	.
CS(=O)(=O)c1ccc2nc(NC(=O)c3ccccc3Br)sc2c1	-39.8%	24.5%	-56.3*	-5.9%	-3.3	.
COc1ccc(/C=N/c2oc(-c3ccccc3)cc2C#N)cc1OC	-1.7%	23.6%	-52.4*	1.1%	-4.0	-2.0%
Cc1ccc(C)c(OCCC(=O)Nc2cccc(S(=O)(=O)N3CCCCC3)c2)c1	-39.3%	-66.8%	1.9	.	6.1	.
CC1(C)Cc2cccc(OCC(O)CN3CCN(c4ccccn4)CC3)c2O1 (stereo not drawn)	-5.7%	6.9%	0.0	-3.4%	10.0	-3.9%
CCN(CC)c1ccc2nc3ccc(N)cc3[n+](-c3ccccc3)c2c1	-42.9%	-58.8%	-56.3*	.	-10.2	.
COc1ccc(S(=O)(=O)N2CCC[C@H]2C(=O)N2CCC[C@H]2C(=O)NCc2ccncc2)cc1C	-44.5%	.	29.3	.	-7.6	.
CN(C)CCOC(=O)COc1ccc(Cl)cc1	-7.0%	.	-9.0	.	45.0*!	31.3%
O=C(c1ccccc1)c1n[nH]c(-c2ccccc2)cc1=O	-1.1%	-0.1%	-7.2	-4.3%	-0.4	-1.7%
CCCOc1ccc(OCCCCNC(C)CC)cc1 (stereo not drawn)	i	4.5%	-54.6*	1.1%	1.5	2.5%
CC1CCN(CC(=O)N2CCc3ccccc32)CC1	-2.8%	-8.9%	-57.6*	4.2%	0.4	.
CC(C)=CCN1CCN(CCC2=C(C)CCCC2(C)C)CC1CCO (stereo not drawn)	-32.7%	-35.0%	-90.2*	-2.0%	-14.4	9.1%
SMILES	PTHR1 agonist	Integrin act MD	DRD3 antagonist	MBNL1-CUG inh	DRD3 agonist	CBFb RUNX1 block
COc1ccc(NC(=O)C2CCN(C(=O)Cc3ccccc3)CC2)cc1OC	-32.9%	22.5%	-11.4	-2.7%	4.7	-1.6%
O=C(CCNS(=O)(=O)c1ccc(Br)cc1)NCc1ccco1	-22.8%	8.3%	0.0	.	0.2	.
NC1[C@H]2CN(c3nc4c(cc3F)c(=O)c(C(=O)O)cn4-c3ccc(F)cc3F)C[C@@H]12 (stereo partly drawn)	.	.	.	.	2.9	.
CCc1sc(Nc2cccc(Cl)c2C)nc1-c1cc2cccc(OC)c2oc1=O	i	.	.	.	7.4	.
COc1ccc(NC(=O)CSc2n[nH]c(N)n2)c([N+](=O)[O-])c1	i	13.2%[7.66 µM]	-91.9*	?	-4.3	9.3%
O=C(CSc1nccn1Cc1ccc(F)cc1)NCc1ccco1	i	.	.	.	4.8	.
COc1ccccc1N(C)S(=O)(=O)c1ccc(C)c(C(=O)Nc2nccs2)c1	-25.9%	11.3%	15.8	.	8.3	.
CN(C)CCC(=O)c1ccc2c(c1)OCO2	-6.6%	-69.0%	-61.0*	-0.5%	-2.0	1.1%
Cc1cccc(S(=O)Cc2ccc(C(=O)NC3CCN(Cc4ccccc4)CC3)o2)c1 (stereo not drawn)	-12.0%	-19.5%	-67.3*	-3.1%	-21.1	.
CCOC(=O)c1cccc(NC(=O)Cn2nc(C)n3cccc3c2=O)c1	-1.6%	42.2%	2.2	-15.7%	3.1	.
N#C/C(=N\Nc1ccccc1Cl)C(=O)c1ccccc1	-25.0%	31.0%	1.2	2.7%	3.0	-26.8%
COc1ccc2cc(C(c3nnnn3C(C)(C)C)N3CCSCC3)c(=O)[nH]c2c1 (stereo not drawn)	-16.3%[57.5 µM]	12.9%	-57.1*	10.2%	-7.0	-0.2%
CCc1cc(C(=O)NNC(=S)Nc2cccc(C)c2)cs1	i	16.3%	-101.3*	4.8%	-7.5	-0.7%
O=C(Nc1nnc(SCc2ccc(F)cc2)s1)c1ccc2c(c1)C(=O)N(c1ccccc1Cl)C2=O	-31.9%	-29.0%	48.8	-4.6%	52.7*	4.4%
N#C/C(=N\Nc1cccc(Cl)c1)C(=O)c1ccccc1	-22.0%[57.5 µM]	13.6%	-85.9*	-12.5%	6.9	-23.4%
CC[C@H](C)C(C(=O)N1CCN(C(=O)OC(C)(C)C)CC1)n1cc(C(CC(C)C)NC(=O)OC(C)(C)C)nn1 (stereo partly drawn)	-8.0%	6.6%	20.9	5.6%	5.7	5.3%
CCN(Cc1ccc2c(c1)OCCO2)C(=O)CSc1nc(C)nc2sc(C)c(C)c12	-38.5%	9.7%	54.5	.	31.3*	.
COc1ccc([C@]23Cc4ccccc4C(O2)c2c(cc(-c4ccccc4)oc2=O)O3)cc1	.	.	.	11.9%[11.5 µM]	.	.
